# Measurements as given in the OligoGym collection.
# Target: PPP2R2B
# Assay: pooled miR-30 sensor sort-seq; sequence = guide strand
# Details: shRNA
# Also: reference of the scale not given here.
row,Sequence,sensor-assay potency score (higher = more potent)
1,TTCTATTCCAATCATTTCCTGT,-0.465
2,TTCTATTTCTAAACTCTTCAGG,0.0206
3,TATTTCTAAACTCTTCAGGTAA,-0.582

# Target: PPP2R4
# Assay: as above
# Details: shRNA
row,Sequence,sensor-assay potency score (higher = more potent)
1,TTTAGGTAAACAGCCACCTCAG,-0.616
2,TTTTGGAATGATGAAGTTCTGA,-0.939
3,TTTAATCTGAACAGCAATGAGG,-0.87
4,TTGAGGGTAAGGATGAATCCGA,-0.403
5,TTCTCATCCACAAAGTGTCTGG,-0.351
6,TTCATCTCGGTAATAAACAGGA,0.112
7,TTTGGAATGATGAAGTTCTGAG,-0.0141
8,TTGAAGACAATAGCTATTTGGT,-0.254
9,TCTGCTTCCTCGGAGACTCTGT,0.193
10,TATTTGGTCATCCACCCGGAGC,-1.25
11,TTGAAGTGCTGGATCACAGGGA,1.03
12,TGGAACTGTGTGGATCTCCTTT,-1.01

# Target: PPP3R1
# Assay: as above
# Details: shRNA
row,Sequence,sensor-assay potency score (higher = more potent)
1,TTCAATAACACTTAGTTGGCTT,0.15
2,TTATCTGCATTTATTATGGTTT,-0.79
3,TTTTGTCTACAATTTGCTGTAA,-0.67
4,TTTGTCTACAATTTGCTGTAAC,-1.15
5,TTTTTGTGGATATCTAGGCCAC,-0.626
6,TTAAATCTCTTTCCTAGCCTTT,-0.556
7,TAGCCTTTTAATTTCATCCGCA,0.489
8,AATATAGCCATCTTTATCCATG,-1.54
9,TTTGCTGTAACTGTGTATCTTT,0.559
10,TAAAATCACAACTAGCACTTAA,-0.328
11,TTACTCGCTGTACTAAAGGATT,-1.35
12,TCTCCTTTGACACTGAACTGAG,-0.401

# Target: PPY
# Assay: as above
# Details: shRNA
row,Sequence,sensor-assay potency score (higher = more potent)
1,TCCTCTTTGTGTCTTTTCCCAT,-1.36
2,ATCAGCTGCATACTGGGCCATC,-1.61
3,TAACAGAGCCACGCAGGTGGAC,-1.08
4,ATCTACGGAGATCAGCTGCATA,-1.14
5,TGTTGATGTATCTACGGAGATC,-1.64
6,TGTATCTACGGAGATCAGCTGC,0.303
7,TACTGGGCCATCTGCTCTGGTG,-1.25
8,AGCATGTTGATGTATCTACGGA,-1.31
9,TATCTACGGAGATCAGCTGCAT,0.435
10,TCTGGTGTGGCATTGTCCCCTG,0.0817
11,TGTAGTAACAGAGCCACGCAGG,-1.22
12,TGATGTATCTACGGAGATCAGC,-1.04
